Among the data in PubChem BioAssay (NCATS) are Potency and activity, negative = cell killing values, retold here.

SMILES strings stand for the structures. Records with an inconclusive call do not appear. A number with no mark means an inactive call. Active and inactive are the calls of the source. The call rests on the fitted dose curve; in most records, active means well fitted curve in the direction sought with a large enough effect; inconclusive means small, poorly fitted or top-dose-only effect, or another doubt; inactive means no such curve, though single readings can be large; an effect the other way counts as inactive or inconclusive.

For assay [1], the system named is Hek293T. Briefly: Primary qHTS to identify gynecologic anti-cancer compounds using libraries of approved drugs and bioactive compounds (AID 1345084). Further: nearly all actives have a fitted effect of over 55% in size. Conditions: Gynecologic cancer cell panel viability, ATPlite luminescence, 48 h, control line for the selectivity index; series mostly up to 57.5 µM. The procedure, abridged: (§1)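 Luminescence from the ATPlite ATP-monitoring reagent indicates viable cell number; lower signal means cytotoxicity. Cells received compound 16 h after seeding and were exposed for 48 h across five concentrations.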

For assay [2], the system named is JEG-3. The description is as above. Particulars: Gynecologic cancer cell panel viability, ATPlite luminescence, 48 h; series mostly up to 57.5 µM. The procedure, abridged: as §1
Assay [3] relates to OV90. The assay is described as above. Particulars: Gynecologic cancer cell panel viability, ATPlite luminescence, 48 h; series mostly up to 57.5 µM. The method in brief: as §1
Assay [4] concerns PA-1. The description is as above. Particulars: Gynecologic cancer cell panel viability, ATPlite luminescence, 48 h; series mostly up to 57.5 µM. The procedure, abridged: as §1
For assay [5], the system named is SKOV3. The description is as above. Conditions: Gynecologic cancer cell panel viability, ATPlite luminescence, 48 h; series mostly up to 57.5 µM. The method in brief: as §1
For assay [6], the system named is Tov-21-G. The description is as above. Particulars: Gynecologic cancer cell panel viability, ATPlite luminescence, 48 h; series mostly up to 57.5 µM. The procedure, abridged: as §1
For assay [7], the system named is Tov112D. The assay is described as above. Conditions: Gynecologic cancer cell panel viability, ATPlite luminescence, 48 h; series mostly up to 57.5 µM. The procedure, abridged:
as §1

Assay [8] in a line: Drug repurposing screens with cells derived from glioblastoma tumor samples (AID 1345199). Further: nearly all actives have a fitted effect of over 40% in size. Further: potency means the concentration at half of the fitted maximal effect. Particulars: GBM patient neurospheres viability, ATP luminescence, 48 h. The method in brief: (§2)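 Four patient lines of CD133+ GBM neurospheres were screened at several concentrations; hits were retested in those lines plus three slower-growing GBM lines, using 48-hour treatment and ATP-based viability.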

Assay [9] deals with astro. Described as above. Particulars: viability, ATP luminescence, 48 h; series mostly up to 45.9 µM. The procedure, abridged: as §2
Setting [10] is: at 21.2 µM (top of the series), tumour line B.
The mark [11] stands for this setting: at 21.2 µM (top of the series), tumour line D.
Where [12] appears, read: at 45.9 µM (top of the series), tumour line B.
[13] abbreviates: at 45.9 µM (top of the series), tumour line D.
The mark [14] stands for this setting: at 46 µM (top of the series), tumour line A.
The mark [15] stands for this setting: at 91.6 µM (top of the series), tumour line B.
Where [16] appears, read: at 91.6 µM (top of the series), tumour line D.
On the % scale 0 is the no-effect control and ±100 the full control effect.

Take `CCC1(c2cccc(O)c2)CCCCN(C)C1` (centres undefined): the Potency entry in [1], in [2], in [3], in assay [4], in [5] and in assay [6] was “inactive” in each case. In addition, the Potency entry in [7] and in [9] was “inactive” in each case. The activity, negative = cell killing in assay [8] (setting [10]) is -5.3%; in assay [8] (setting [11]), -23.7%.
In the case of `COCC(=O)N(c1c(C)cccc1C)C(C)C(=O)OC` (centres undefined), the Potency result in [1], in assay [2], in [3], in [4], in assay [5] and in [6] was “inactive” each time. Further, the Potency result in assay [7] and in assay [9] was “inactive” in each case. Also, the activity, negative = cell killing was -6.18% in [8] (setting [12]) and -6.37% in assay [8] (setting [13]).
Consider `CC(C)NCC(O)c1ccc(N)c(C#N)c1` (centres undefined), for which the Potency result in [1], in assay [2], in [3], in assay [4], in [5] and in assay [6] was “inactive” in each case. Besides, the Potency entry in assay [7] and in assay [9] was “inactive” throughout. For the same compound, the activity, negative = cell killing in [8] (setting [12]) was -10.3%; in assay [8] (setting [13]) it was -5.78%; in assay [8] (setting [14]), -34.1%.
As for `NC(=O)OCCCc1ccccc1`, the Potency entry in assay [1], in [2], in [3], in assay [4], in assay [5] and in assay [6] was “inactive” each time. In addition, the Potency result in assay [7] and in [9] was “inactive” each time. Moreover, the activity, negative = cell killing is 0.315% in assay [8] (setting [12]) and -23.1% in assay [8] (setting [13]).
Turning to `CCNc1nc(Cl)nc(NCC)n1`, the Potency result in assay [1], in assay [2], in assay [3], in assay [4], in [5] and in assay [6] was “inactive” in each case. Also, in [7], the Potency entry is “inactive”. For the same compound, the activity, negative = cell killing in [8] (setting [12]) was -2.74%; in [8] (setting [13]), -21.4%; in [8] (setting [14]), -24.7%.
In the case of `CC(C)C(Br)C(=O)NC(N)=O` (centres undefined), the Potency entry in assay [1], in assay [2], in assay [3], in assay [4], in assay [5] and in [6] was “inactive” throughout. Moreover, the Potency result in assay [7] and in assay [9] was “inactive” throughout. Further, the figures for the activity, negative = cell killing in [8] (setting [12]), in assay [8] (setting [13]) and in assay [8] (setting [14]) were -3.2%, -12.7% and -8.61%, respectively.
For the compound `C[C@@H]1CC[C@H]2[C@@H](C)C(=O)O[C@@H]3O[C@@]4(C)CC[C@@H]1[C@]32OO4`, the Potency entry in assay [1], in assay [2], in assay [3], in assay [4], in [5] and in [6] was “inactive” each time. The Potency entry in assay [7] and in assay [9] was “inactive” in each case. The activity, negative = cell killing in assay [8] (setting [12]) was -29.6%.
Turning to `CCOP(=S)(OCC)O/N=C(\C#N)c1ccccc1`, the Potency entry in [1], in assay [2], in assay [3], in [4], in [5] and in assay [6] was “inactive” in each case. Moreover, the Potency entry in assay [7] and in assay [9] was “inactive” in each case. The figures for the activity, negative = cell killing in assay [8] (setting [12]) and in assay [8] (setting [13]) were 9.02% and -6.28%, respectively.
For the compound `CCC(=O)OC1(c2ccccc2)CCN(C)CC1`, the Potency entry in assay [1], in assay [2], in [3], in assay [4], in [5] and in [6] was “inactive” in each case. The Potency entry in assay [7] and in assay [9] was “inactive” in each case. For the same compound, the activity, negative = cell killing was -0.343% in assay [8] (at 108 µM (top of the series), tumour line B) and -13.5% in [8] (at 108 µM (top of the series), tumour line D). Besides, the Potency in assay [8] (tumour line A) was 50.1 µM (active).
Regarding `OC(c1ccccc1)(c1ccccc1)C1CCNCC1`, the Potency entry in assay [1], in assay [2], in assay [3], in [4], in [5] and in assay [6] was “inactive” each time. For the same compound, the Potency result in [7] and in assay [9] was “inactive” throughout. Moreover, the activity, negative = cell killing in [8] (setting [10]) is -16.1%; in [8] (setting [11]), -0.163%.
As for `Oc1ccc([C@H]2CNCc3c2ccc(O)c3O)cc1O`, the Potency entry in [1], in assay [2], in [3], in [4], in [5] and in assay [6] was “inactive” throughout. Besides, the Potency result in assay [7] and in [9] was “inactive” throughout. In addition, the activity, negative = cell killing is -19.9% in assay [8] (setting [12]), -11.1% in [8] (setting [13]) and -27.2% in assay [8] (setting [14]).
As for `CC(C)(O)C(Cl)(Cl)Cl`, the Potency result in assay [1], in assay [2], in assay [3], in assay [4], in assay [5] and in assay [6] was “inactive” throughout. Besides, the Potency result in assay [7] and in assay [9] was “inactive” throughout. Moreover, the results for the activity, negative = cell killing in assay [8] (setting [12]) and in assay [8] (setting [13]) were 4% and 6.2%, respectively.
For `CC(C)=C[C@@H]1[C@@H](C(=O)OCc2coc(Cc3ccccc3)c2)C1(C)C`, the Potency result in assay [1], in assay [2], in assay [3], in assay [4], in assay [5] and in assay [6] was “inactive” each time. Further, the Potency entry in assay [7] and in assay [9] was “inactive” each time. Also, the activity, negative = cell killing is -21% in [8] (setting [12]) and -13.8% in assay [8] (setting [13]).
For `c1cc2c(c(N3CCNCC3)c1)OCCO2`, the Potency entry in assay [1], in [2], in [3], in [4], in assay [5] and in assay [6] was “inactive” in each case. Besides, the Potency result in [7] and in [9] was “inactive” throughout. The figures for the activity, negative = cell killing in assay [8] (setting [12]) and in assay [8] (setting [13]) were -7.8% and -0.968%, respectively.
In the case of `Cc1nc2ccccc2c(=O)n1-c1ccccc1Cl`, the Potency entry in assay [1], in assay [2], in [3], in [4], in assay [5] and in assay [6] was “inactive” each time. Also, the Potency entry in [7] and in assay [9] was “inactive” throughout. The activity, negative = cell killing in [8] (setting [15]) is -7.8%; in [8] (setting [16]), -27.3%. Also, the Potency in assay [8] (tumour line A) is 39.8 µM (active).
As for `Cc1ccc(N=CN(C)C=Nc2ccc(C)cc2C)c(C)c1`, the Potency result in assay [1], in assay [2], in assay [3], in [4], in assay [5] and in assay [6] was “inactive” in each case. For the same compound, the Potency entry in assay [7] and in assay [9] was “inactive” in each case. Further, the activity, negative = cell killing in assay [8] (setting [12]) is -15.5%; in assay [8] (setting [13]), -9.79%.
For `CC(Cc1ccccc1)NCc1ccccc1Cl` (centres undefined), the Potency entry in assay [1], in [2], in assay [3], in [4], in assay [5] and in [6] was “inactive” throughout. Also, in assay [7], the Potency entry was “inactive”. The activity, negative = cell killing in [8] (setting [12]) is -13.4%; in [8] (setting [13]), -38.9%. In addition, the Potency in [8] (tumour line A) is 14.1 µM (active).
For the compound `CCS(=O)(=O)C(C)(C)S(=O)(=O)CC`, the Potency result in assay [1], in [2], in assay [3], in assay [4], in [5] and in assay [6] was “inactive” in each case. The Potency entry in assay [7] and in assay [9] was “inactive” throughout. In addition, the results for the activity, negative = cell killing in assay [8] (setting [12]) and in assay [8] (setting [13]) were -4.87% and 5.45%, respectively.
With `C[N+]1(CCC(C(N)=O)(c2ccccc2)c2ccccc2)CCCCC1`, the Potency result in [1], in assay [2], in assay [3], in assay [4], in assay [5] and in [6] was “inactive” each time. For the same compound, the Potency result in assay [7] and in assay [9] was “inactive” in each case. Also, the activity, negative = cell killing in assay [8] (setting [12]) is -5.31%; in [8] (setting [13]), -19.9%.
Turning to `CN(C)CCc1c[nH]c2ccc(O)cc12`, the Potency result in assay [1], in assay [2], in assay [3], in assay [4], in assay [5] and in [6] was “inactive” throughout. Moreover, the Potency result in assay [7] and in assay [9] was “inactive” throughout. Further, the activity, negative = cell killing in assay [8] (setting [15]) was -5.09%; in assay [8] (setting [16]) it was -23.3%.
